Results filed as inconclusive are left out. Calls of active or inactive are those of the source. Calls follow the shape of the dose curve; as a rule, active = well fitted curve in the direction sought with a large enough effect; inconclusive = small, poorly fitted or top-dose-only effect, or another doubt; inactive = no such curve, though single readings can be large; an effect the other way counts as inactive or inconclusive.
What was measured:
[1] = Viability counterscreen for antagonist of constitutive androstane receptor (CAR) against the NCATS DSHEA and TCM libraries (AID 1794837); conditions: CAR reporter cell line viability counterscreen, qHTS; series mostly up to 40 µM;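 also: compound exposure lasted 24 h before viability reading; 0% is about no effect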
Method in brief: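 Viability was measured by CellTiter-Fluor fluorescence (405/540 nm, 1 hr) in HepG2-CYP2B6-hCAR cells. Cells were co-treated 24 hr with 48 uM CITCO (final), antagonist mode, and test substances.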

[2] = Viability counterscreen for agonist of constitutive androstane receptor (CAR) against the NCATS DSHEA and TCM libraries (AID 1794838); conditions: HepG2 cell viability counterscreen, CAR agonist assay, co-treated with 0.75 µM CAR antagonist; series mostly up to 40 µM; also: 0% is about no effect
Method in brief: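 Cell viability, from CellTiter-Fluor fluorescence (405/540 nm), was scored after a 24 h, 37C exposure of HepG2 cells carrying CYP2B6 reporter and hCAR to test substances in presence of 0.75 uM PK11195.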

[3] = target: Nuclear receptor subfamily 1 group I member 3 (Homo sapiens) (UniProt Q14994); assay: Primary qHTS for agonist of constitutive androstane receptor (CAR) against the NCATS DSHEA and TCM libraries (AID 1794839); conditions: CAR agonist reporter cells, qHTS luminescence, CAR antagonist co-added at 0.75 µM; series mostly up to 40 µM; also: potency is read from the fitted curve at half-maximal effect
Method in brief: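 Agonist mode in presence of hCAR antagonist PK11195 (0.75 µM final): test substances, 24 h, 37 °C, on HepG2-CYP2B6-hCAR cells. Same-well readouts: fluorescence viability, then ONE-Glo luminescence; CITCO as reference agonist.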

[4] = HepG2 viability counterscreen (readout 2: ATP content) against the NCATS DSHEA and TCM libraries (AID 1794840); conditions: ATP content luminescence; series mostly up to 27.3 µM;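 also: HepG2 cells exposed to substances for about 24 h; 0% is about no effect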
Method in brief: (§1)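 Readout 1: cellular protease activity, GF-AFC substrate (25 uM final, 30 min, fluorescence 380/510 nm). Readout 2: ATP content by CellTiter-Glo luminescence after 30 min at RT. Both follow ~24 h exposure of HepG2 cells (1,000/well) to substances.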

[5] = HepG2 viability counterscreen (readout 1: protease activity) against the NCATS DSHEA and TCM libraries (AID 1794841); conditions: qHTS concentration series; series mostly up to 27.3 µM;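 also: cells exposed to compounds for about 24 h before the protease read; 0% is about no effect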
Method in brief: as §1

[6] = KB-3-1 P-gp reporter qHTS against the NCATS DSHEA and TCM libraries (AID 1919975); conditions: KB-3-1 parental cells, CellTiter-Glo luminescence viability, 72 h; series mostly up to 26.1 µM; also: 0% is about no effect
Method in brief: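 Cell viability by CellTiter-Glo luminescence following ~72 h compound exposure (concentration-response). Uses parental, non-P-gp-overexpressing KB-3-1 line, 500 cells/well in DMEM/10% FBS, attached ~4 h before dosing.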

[7] = qHTS Counterscreen for compound interference against the NCATS DSHEA and TCM libraries (AID 1919978); conditions: firefly luciferase detection reagent interference, luminescence;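 also: compounds preincubated with 1 µM D-luciferin or buffer before detection reagent; % of control where 0% means no effect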
Method in brief: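 With 1 uM D-luciferin or phosphate buffer only, compounds at final 19.5 nM–39.8 uM were incubated for 15 min at room temperature. Luciferase detection reagent was then added, and luminescence was measured after a further 30 min at room temperature.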

[8] = Dual reporter qHTS for agonist of Pregnane X Receptor (hPXR) against the NCATS DSHEA and TCM libraries: Fluorescence readout (AID 1920058); conditions: PXR dual reporter cells; series mostly up to 40 µM; also: 0% is about no effect
Method in brief: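 HepG2 hPXR-Luc, 2000 cells/well, 5 h attach; cpds ~24 h, 37 °C/5% CO2; CellTiter-Fluor 1 h; fluor. Ex/Em 405/540 nm = viability.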

[9] = target: Nuclear receptor subfamily 1 group I member 2 (Homo sapiens) (UniProt O75469); assay: Dual reporter qHTS for agonist of Pregnane X Receptor (hPXR) against the NCATS DSHEA and TCM libraries: Luminescence readout (AID 1920059); conditions: hPXR dual reporter cells, luciferase luminescence agonist; series mostly up to 40 µM; also: potency is read from the fitted curve at half-maximal effect
Method in brief: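 hPXR-Luc HepG2 cells, 2000/well in 5% charcoal-stripped FBS medium, attached 5 h, then exposed 24 h at 37C to compounds. Viability by CellTiter-Fluor, then luciferase luminescence with ONE-Glo.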

[10] = target: Nuclear receptor subfamily 1 group I member 2 (Homo sapiens) (UniProt O75469); assay: Dual reporter qHTS for antagonist of Pregnane X Receptor (hPXR) against the NCATS DSHEA and TCM libraries: Luminescence Readout (AID 1920060); conditions: hPXR dual reporter cells, luciferase luminescence, antagonist mode; series mostly up to 40 µM; also: 0% is about no effect
Method in brief: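 Rifampicin-stimulated (2 uM final) hPXR-luciferase HepG2 cells were treated for 24 h with DSNP/TCM substances. Viability came from CellTiter-Fluor fluorescence, reporter activity from ONE-Glo luminescence.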

[11] = target: Cytochrome P450 2D6 (Homo sapiens) (UniProt P10635); assay: qHTS for inhibitors of CYP2D6 against the NCATS DSHEA and TCM libraries (AID 1919972); conditions: CYP2D6 enzymatic inhibition, luminescence qHTS; series mostly up to 34.1 µM; also: potency is read from the fitted curve at half-maximal effect
Method in brief: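 Luminescent P450-Glo read-out of CYP2D6 turnover of a luciferin substrate after NADPH-driven reaction of 30-45 min at room temperature. Compounds were first preincubated 15 min with enzyme at titrated concentrations; quinidine was the intraplate control.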

Sequence of Nuclear receptor subfamily 1 group I member 3 (Homo sapiens) (Q14994 whole entry, looked up): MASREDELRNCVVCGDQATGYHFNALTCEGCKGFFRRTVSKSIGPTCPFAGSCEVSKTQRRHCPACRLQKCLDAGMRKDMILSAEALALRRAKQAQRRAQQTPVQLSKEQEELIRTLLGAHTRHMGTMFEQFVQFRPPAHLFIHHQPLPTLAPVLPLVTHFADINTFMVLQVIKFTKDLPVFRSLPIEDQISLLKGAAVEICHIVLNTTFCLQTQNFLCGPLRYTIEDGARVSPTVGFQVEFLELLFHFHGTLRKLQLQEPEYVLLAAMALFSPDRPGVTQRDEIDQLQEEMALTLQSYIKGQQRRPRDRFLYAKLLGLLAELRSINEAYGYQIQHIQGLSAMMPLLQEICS
Sequence of Cytochrome P450 2D6 (Homo sapiens) (P10635 whole entry, looked up): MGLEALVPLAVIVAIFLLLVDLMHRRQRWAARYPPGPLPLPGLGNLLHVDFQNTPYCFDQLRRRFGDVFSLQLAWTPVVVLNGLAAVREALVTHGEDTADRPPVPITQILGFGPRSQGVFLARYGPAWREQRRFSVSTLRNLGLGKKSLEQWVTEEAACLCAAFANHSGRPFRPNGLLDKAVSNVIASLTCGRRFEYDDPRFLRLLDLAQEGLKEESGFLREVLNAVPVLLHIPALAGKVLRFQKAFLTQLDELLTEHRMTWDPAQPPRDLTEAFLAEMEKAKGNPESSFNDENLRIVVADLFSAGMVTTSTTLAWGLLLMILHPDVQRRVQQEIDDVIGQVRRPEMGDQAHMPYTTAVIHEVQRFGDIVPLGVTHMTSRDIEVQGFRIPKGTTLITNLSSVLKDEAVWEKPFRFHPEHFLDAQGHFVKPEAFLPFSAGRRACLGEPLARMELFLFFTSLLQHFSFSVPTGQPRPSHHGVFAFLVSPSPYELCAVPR
Sequence of Nuclear receptor subfamily 1 group I member 2 (Homo sapiens) (O75469 whole entry, looked up): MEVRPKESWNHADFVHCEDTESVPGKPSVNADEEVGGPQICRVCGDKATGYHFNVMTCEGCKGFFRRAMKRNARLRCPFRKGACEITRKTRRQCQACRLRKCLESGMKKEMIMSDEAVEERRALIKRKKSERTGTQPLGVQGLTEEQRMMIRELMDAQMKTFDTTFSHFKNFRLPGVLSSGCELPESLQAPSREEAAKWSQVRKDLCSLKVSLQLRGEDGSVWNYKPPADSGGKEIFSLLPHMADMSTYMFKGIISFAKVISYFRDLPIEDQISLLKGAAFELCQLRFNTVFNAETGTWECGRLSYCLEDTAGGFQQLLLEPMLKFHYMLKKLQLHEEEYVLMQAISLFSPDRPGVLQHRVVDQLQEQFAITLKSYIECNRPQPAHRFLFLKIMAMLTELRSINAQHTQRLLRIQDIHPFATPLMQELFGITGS

CCCCC/C=C/C(=O)CCc1ccc(O)c(OC)c1
active: Potency [9] 31.6 µM
inactive: outcome [1] | outcome [2] | Potency [3] | outcome [4] | outcome [5] | outcome [6] | max response [7] 4.24% | outcome [8] | outcome [10]

C=C(C)C(CC=C(C)C)CC12CC(CC=C(C)C)C(C)(C)C(CC=C(C)C)(C(=O)/C(=C(\O)c3ccc(O)c(O)c3)C1=O)C2=O (stereo not given)
active: Potency [11] 28.2 µM
inactive: outcome [1] | outcome [2] | Potency [3] | outcome [4] | outcome [5] | max response [7] 3.47% | outcome [8] | outcome [10]

OCC1=C[C@@H](O)[C@@H]2C=CO[C@@H](OC3O[C@H](CO)[C@@H](O)[C@H](O)[C@H]3O)[C@H]12 (stereo not given in full)
inactive: outcome [1] | outcome [2] | Potency [3] | outcome [4] | outcome [5] | Potency [11] | outcome [6] | max response [7] 1.01% | outcome [8] | Potency [9] | outcome [10]

CCCCCCCCCC=O
inactive: outcome [1] | outcome [2] | Potency [3] | outcome [4] | outcome [5] | Potency [11] | outcome [6] | max response [7] 0.0179% | outcome [8] | Potency [9] | outcome [10]

C=CC(C)(CCC=C(C)C)OC(C)=O (stereo not given)
inactive: outcome [1] | outcome [2] | Potency [3] | outcome [4] | outcome [5] | Potency [11] | outcome [6] | max response [7] -0.984% | outcome [8] | Potency [9] | outcome [10]

Cc1ccc(C(C)C)cc1
inactive: outcome [1] | outcome [2] | Potency [3] | outcome [4] | outcome [5] | Potency [11] | outcome [6] | max response [7] -0.622% | outcome [8] | Potency [9] | outcome [10]

CCCCCCCCCCCCCCCCCCCCCC(=O)O
inactive: outcome [1] | outcome [2] | Potency [3] | outcome [4] | outcome [5] | Potency [11] | outcome [6] | max response [7] 3.78% | outcome [8] | Potency [9] | outcome [10]

CCCCCCCCCCCCCC(=O)OCC(O)CO (stereo not given)
inactive: outcome [1] | outcome [2] | Potency [3] | outcome [4] | outcome [5] | Potency [11] | outcome [6] | max response [7] 2.98% | outcome [8] | Potency [9] | outcome [10]

O=c1cc(-c2ccc(O)cc2)oc2cc(O[C@@H]3O[C@H](CO)[C@@H](O)[C@H](O)[C@H]3O[C@@H]3OC[C@](O)(CO)[C@H]3O)cc(O)c12
inactive: outcome [1] | outcome [2] | Potency [3] | outcome [4] | outcome [5] | Potency [11] | outcome [6] | max response [7] 5.67% | outcome [8] | Potency [9] | outcome [10]

CC1(C)CC[C@]2(C(=O)O)CC[C@]3(C)C(=CCC4[C@@]5(C)CC[C@@H](O)C(C)(C)C5CC[C@]43C)C2C1 (stereo not given in full)
inactive: outcome [1] | outcome [2] | Potency [3] | outcome [4] | outcome [5] | Potency [11] | outcome [6] | max response [7] -3.58% | outcome [8] | Potency [9] | outcome [10]

C=C1CC/C=C(/C)CC[C@@H]2[C@@H]1CC2(C)C
active: Potency [3] 7.08 µM
inactive: outcome [1] | outcome [2] | outcome [4] | outcome [5] | Potency [11] | outcome [6] | max response [7] 1.11% | outcome [8] | Potency [9] | outcome [10]

O[C@@H]1[C@@H](O)[C@H](OC/C=C/c2ccccc2)O[C@H](CO[C@@H]2OC[C@H](O)[C@H](O)[C@H]2O)[C@H]1O
inactive: outcome [1] | outcome [2] | Potency [3] | outcome [4] | outcome [5] | Potency [11] | outcome [6] | max response [7] 4.06% | outcome [8] | Potency [9] | outcome [10]

CC[C@H](CC[C@@H](C)[C@H]1CCC2C3CCC4C[C@@H](O)CC[C@]4(C)C3CC[C@@]21C)C(C)C (stereo not given in full)
inactive: outcome [1] | outcome [2] | Potency [3] | outcome [4] | outcome [5] | Potency [11] | outcome [6] | max response [7] -1.23% | outcome [8] | Potency [9] | outcome [10]
